Assay results taken from ChEMBL document CHEMBL3988442, “University of Dundee, Small-Polar-MMV Screening Library” (2021).
The campaign covered roughly 85,000 compounds. About 440 (0.52%) showed an effect of 50% or more. What follows is part of a selection rich in strong results, with near analogues and random picks from the rest.

Experiment: In vitro enzyme assay to detect hydrolysis of chlorophenol red-beta-D-[…] directly proportional to the number of Toxoplasma stably expressing beta-galactosidase
Format: functional, organism-based, Toxoplasma gondii
Parameters: scale not given: in the data most compounds retested in dose-response had high values

| Compound | Percent Effect (50 µM) [%] | Percent Effect (10 µM) [%] |
| --- | --- | --- |
| CC(O)c1c(F)cccc1-n1cncn1 (configuration not stated) | -28.05 |  |
| Cn1nc(C(=O)NC2CC2)cc1NC(=O)C1CC1 |  | -1.586 |
| CSc1ccc(CNc2ccn(CCC(N)=O)n2)cc1 | -4.331 |  |
| CNc1ncc2c(n1)CN(Cc1ccc(Cl)cc1)C2=O |  | -51.17 |
| NC(=O)NC(=O)CSc1ncccn1 | -2.425 |  |
| Cn1nnc2c(N3CCCCC3)ncnc21 | -0.3233 |  |
| NCCNc1nc2ccccc2s1 | 19.92 |  |
| NC(=O)C(Cc1ccccc1)NS(=O)(=O)Cc1ccccc1F (configuration not stated) |  | -5.639 |
| Cc1cc(C2CCCN(CC(=O)Nc3nc4c(s3)CCC4)C2)n[nH]1 (configuration not stated) |  | 56.52 |
| CCS(=O)(=O)CCNC(C)(CO)C1CCCCC1 (configuration not stated) | -6.595 |  |
| CNCC(C)CNC(=O)c1ccc(C(N)=O)nc1 (configuration not stated) | -13.42 |  |
| O=C(NCc1nccs1)c1csc(NC2CC2)n1 | 6.462 |  |
| Cn1cc(CN)c(C(F)(F)F)n1 | 98.21 |  |
| CSCc1cccc(C(=O)N2CCN(CC(C)O)CC2)c1 (configuration not stated) |  | -0.6353 |
| COCc1nn(CC(=O)c2cc(F)ccc2F)c(=O)o1 | 53.45 |  |
| CCc1ccc(CN2CCOCC(CO)C2)nc1 (configuration not stated) | 13.26 |  |
| O=C1COCC(Cc2ccccc2)N1 (configuration not stated) | -23.94 |  |
| Cc1cc(C(=O)Nc2ccnc(C)c2Cl)cc(O)n1 | 12.01 |  |
| CC(C)C(CC(=O)NCC(N)=O)c1ccccc1 (configuration not stated) | 0.4392 |  |
| Cc1cc(C)c(C#N)c(N2CCC(Cc3ccccc3)CC2)n1 |  | -2.69 |
| CCC(CNC(=O)c1ccoc1)N1CCCC1 (configuration not stated) | 9.191 |  |
| CCOc1cccc(OCCNCCN)c1 | 3.655 |  |
| CN(Cc1ccccc1)C1(C(=O)NC(C)(C)CO)Cc2ccccc2C1 |  | -3.718 |
| NS(=O)(=O)c1ccc2c(c1)N(CC(=O)NC1CC1)CC2 | 3.074 |  |
| O=c1cc(-c2cc(O)cc(CCC3CCCCN3)c2)cc[nH]1 (configuration not stated) |  | 0.1729 |
| Cc1csc(CNCc2c(C)nn(C)c2N2CCOCC2)n1 |  | -26.69 |

| Compound | Percent Effect (50 µM) [%] | Percent Effect (10 µM) [%] |
| --- | --- | --- |
| CN1CCC(NC(=O)c2cc3ccccc3s2)C1=O (configuration not stated) | 52.45 |  |
| O=C(N[C@@H]1CCOC[C@H]1O)c1ccncc1 | -0.1422 |  |
| COc1ccc(NC(=O)c2ccc(Br)cn2)cc1CO | -27.31 |  |
| Cn1nc2c(cc1=O)CN(c1ncnc3ccsc13)CC2 |  | 82.27 |
| COC(=O)c1cccc(COC(=O)CCNC(C)=O)c1 | -1.212 |  |
| O=C(CN1CCN(C(=O)c2sccc2C2CC2)CC1)NC1CC1 |  | 2.485 |
| CCCNC(=O)CCNC(=O)Nc1cc(C)cc(C)n1 | 12.25 |  |
| COCC(=O)N1CCCN(Cc2cnn(C)c2)CC1 | 1.219 |  |
| CC(C)CC(NC(=O)c1ccc(Cl)cc1)C(N)=O (configuration not stated) | 23.98 |  |
| O=C(CN1C(=O)CC2(CCCCC2)C1=O)NC1CC1 | -7.096 |  |
| O=C(CN1CCOCC1)N1CCCC(c2nnc[nH]2)C1 (configuration not stated) | -8.944 |  |
| Cc1nc(C2CCNCC2)cc(N(C)Cc2cc3cc(F)ccc3[nH]2)n1 |  | 63.01 |
| CCCn1ccnc1CNC(=O)c1ccc(F)c(O)c1 | 10.15 |  |
| CC1(C)CCCN(C(=O)CCS(C)(=O)=O)CC1 | -2.783 |  |
| CC(C)CNC(=O)CSc1n[nH]c(-c2ccccn2)n1 | 52.47 |  |
| CCN(CC)C(=O)c1nnn(Cc2ccccc2)c1OC |  | -3.108 |
| CCCn1ncc(-c2ccnc(NC3CC(C)(C)NC(C)(C)C3)n2)c1C |  | 50.73 |
| CCN1CC2(CC1=O)CN(Cc1cnn(C)c1)CCN(C(=O)C(C)C)C2.O=C(O)C(F)(F)F (configuration not stated) |  | -2.705 |
| O=C(CN1CCn2ccnc2C1)NC1CCS(=O)(=O)C1 (configuration not stated) | 6.953 |  |
| O=S(=O)(NC1CC1)C1CCN(CCc2ccccn2)C1 (configuration not stated) | 5.549 |  |
| COCC(=O)N[C@H]1CN(CCS(C)(=O)=O)C[C@@H]1C(C)C | -7.194 |  |
| CCN(CC)C(=O)CN1CCC(N)CC1 | -1.204 |  |
| CCNC(=O)[C@@H]1C[C@H](N)CN1c1cc(C(F)(F)F)nc(N2CCCC2)n1 |  | 3.581 |
| CCn1nc(C)c2nc(C(C)C)nc(NCc3ccccn3)c21 |  | 23.92 |
| CCn1nc(C)c2ncnc(NCCCn3ccnc3)c21 |  | 9.36 |
| CC(C(N)=O)N1CCN(C(=O)c2ccc(Br)cc2)CC1 (configuration not stated) | 3.88 |  |

| Compound | Percent Effect (50 µM) [%] | Percent Effect (10 µM) [%] |
| --- | --- | --- |
| CN(C)C(=O)NCCNc1cccc(Br)c1 | -13.02 |  |
| Cc1nn(C)c2c(=O)n(Cc3ccc(Cl)cc3)nnc12 |  | 71.45 |
| N[C@@H]1CCO[C@H]1c1ccnn1-c1ccccc1 | -18.85 |  |
| COc1c(C)cnc(CN(C)C)c1C | 0.7571 |  |
| CCC(NC(=O)CCC(=O)OC)c1ccccc1 (configuration not stated) | -2.759 |  |
| Cc1ccoc1C(=O)NC1CCN(Cc2cccc3ccccc23)CC1 |  | 53.31 |
| Cc1ccccc1OCCC(=O)OC(C)C(=O)Nc1sccc1C(N)=O (configuration not stated) |  | -4.306 |
| CC(C)S(=O)(=O)N1CCN(C(=O)c2cnn(C)c2Cl)CC1 |  | 63.23 |
| COCCNc1nc(-c2ccc(O)cc2O)cs1 | 0.3364 |  |
| CN(Cc1ccccc1)C1(C(=O)O)Cc2ccccc2C1 |  | -0.5507 |
| CN1CCC(c2n[nH]cc2-c2ccnc(N)c2)C1 (configuration not stated) |  | -7.314 |
| COc1ccc(NS(=O)(=O)c2cnc(NC(C)=O)s2)cc1 |  | 74.55 |
| Cc1cc(C(=O)NCC(C)C)nn1C |  | 9.135 |
| COC1CNc2ccccc2C1 (configuration not stated) | -15.01 |  |
| Cc1nn(C)c(C)c1CN(C)C(=O)c1cc(NC(=O)C2CC2)n(C)n1 |  | 51.38 |
| CCOc1ccc(NC(=O)NC2CCS(=O)(=O)C2)cc1 (configuration not stated) | 3.188 |  |
| Cc1cc(C(=O)Nc2cn(C)cc(Br)c2=O)[nH]n1 | -6.695 |  |
| COc1ccc(C(CO)N(C)Cc2ccncc2)cc1 (configuration not stated) | 7.987 |  |
| O=C(NCCCNCc1ccccc1)c1ccco1 | -4.419 |  |
| Nc1cc(N2CCC(c3cc(Cc4ccccc4)n[nH]3)CC2)ccn1 |  | 67.3 |
| NC(=O)CCSc1nnc(N2CCCC2)n1C1CC1 | 10.69 |  |
| CC(=O)NCCNC(=O)CC(C)C1CCCCC1 (configuration not stated) | -13.76 |  |
| CCN1C(=O)C[C@H](CN)[C@H]1c1ccncc1 | 4.591 |  |
| CCCc1noc(COc2nc(C)no2)n1 | 3.348 |  |
| NCC(CO)Cc1ccc(F)c(F)c1 (configuration not stated) | 20.05 |  |
